Screens deposited in PubChem by National Center for Advancing Translational Sciences (NCATS).
SMN2 splice enh: qHTS Assay for Enhancers of SMN2 Splice Variant Expression | Potency, µM (titrated, usually from 46.1 µM), without a hit: at the highest dose activity change, positive = activation, actives largely listed as activators | 210,000 compounds, 2.8% hits | HEK293 SMN2-luciferase splicing reporter, luminescence, 30-36 h; further: % of control where 0% means no effect; nearly all actives have a fitted effect of over 55% in size
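HEK293 cells carry an SMN2 […]–luciferase reporter in which exon 7 inclusion puts luciferase in frame. Cells were plated 10-12 h before compound addition, then incubated 30-36 h at 37C. ONE-Glo luminescence was read; sodium butyrate at 4.5 mM final served as control.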
p53 reactivation: qHTS assay for re-activators of p53 using a Luc reporter; H1299 p53-A138V BP100-luciferase reporter, luminescence, 24 h; Potency, µM (top dose mostly 92.2 µM), for inactives: top-dose activity change, positive = activation, actives largely listed as activators; 320,000 compounds, 0.063% hits; AID 504706, 2011; further: % of control where 0% means no effect; nearly all actives have a fitted effect of over 45% in size
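H1299 (p53-null), stable ts p53-A138V + BP100-Luc; 1000 cells/well, Opti-MEM/10% FBS; cpd 4 pt, 1:5; 24 h, 37 deg C, 5% CO2; detection reagent 10 min RT; luminescence.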
ELG1 genotox: qHTS screen for small molecules that induce genotoxicity in human embryonic kidney (HEK293T) cells expressing luciferase-tagged ELG1. HEK293T ELG1-luciferase reporter, luminescence, 16 h. Potency, µM (highest dose often 46 µM), for inactives: at the top dose activity change, positive = activation, usual class: activators. 330,000 compounds, 1.3% hits; further: % of control where 0% means no effect; nearly all actives have a fitted effect of over 60% in size
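Luminescence read-out: rising ELG1-luciferase signal, reflecting elevated ELG1 protein under genetic stress, flags genotoxic compounds. Cells were treated for 16 hr at 37 °C before ONE-Glo detection.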
NPC1 prom act: qHTS Assay for NPC1 Promoter Activators; Huh7 NPC1 promoter luciferase reporter, 24 h; Potency, µM (top dose mostly 9.22 µM), inactives show at the highest dose activation, actives largely listed as activators; 320,000 compounds, 2.4% hits; further: % of control where 0% means no effect; nearly all actives have a fitted effect of over 60% in size
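Compounds in DMSO were transferred onto Huh7 NPC1-luciferase reporter cells pre-incubated 2 h; after 24 h at 37 °C, Amplite reagent was dispensed and luminescence recorded 10 min later.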
FLuc modulator: qHTS profiling assay for firefly luciferase inhibitor/activator using purifed enzyme and Km concentrations of substrates (counterscreen for miR-21 project) | Luciferin 4-monooxygenase (Photinus pyralis), P08659 | purified FLuc, Km substrates, luminescence inhibition | Potency, µM (titrated, usually from 57.5 µM), without a hit: at the top dose activity change, negative = inhibition, most hits filed as inhibitors | 360,000 compounds, 6.9% hits;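 further: plate controls were vehicle for no effect and reference inhibitor for full effect; nearly all actives have a fitted effect of over 55% in size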
Target sequence (P08659 whole entry, looked up): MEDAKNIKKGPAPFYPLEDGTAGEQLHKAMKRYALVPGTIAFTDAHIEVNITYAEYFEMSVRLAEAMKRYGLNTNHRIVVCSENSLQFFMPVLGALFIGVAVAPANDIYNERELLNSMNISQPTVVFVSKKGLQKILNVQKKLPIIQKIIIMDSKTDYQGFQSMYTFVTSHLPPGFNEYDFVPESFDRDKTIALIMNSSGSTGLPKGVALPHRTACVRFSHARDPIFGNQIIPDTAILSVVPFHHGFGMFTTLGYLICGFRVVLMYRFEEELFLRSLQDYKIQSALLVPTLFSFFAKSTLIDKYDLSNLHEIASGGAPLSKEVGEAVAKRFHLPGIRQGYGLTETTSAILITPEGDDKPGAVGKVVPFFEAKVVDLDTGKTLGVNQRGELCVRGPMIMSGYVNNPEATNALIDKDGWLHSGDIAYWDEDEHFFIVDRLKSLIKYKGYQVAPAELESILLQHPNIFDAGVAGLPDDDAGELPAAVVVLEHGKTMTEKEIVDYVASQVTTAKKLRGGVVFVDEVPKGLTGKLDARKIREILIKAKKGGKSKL
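Purified P. pyralis luciferase, 10 nM final, with Km-level 10 uM D-luciferin and 10 uM ATP in 50 mM Tris acetate pH 7.5, 10 mM Mg acetate, 0.01% Tween-20, 0.05% BSA; 6-point qHTS titration about 60 µM downward; luminescence read.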
Rab9 prom act: qHTS Assay for Rab9 Promoter Activators | Huh7 Rab9 promoter-luciferase reporter, luminescence, 24 h | Potency, µM (top dose mostly 9.22 µM), without a hit: at the highest dose activation, negative = inhibition, usual class: activators | 320,000 compounds, 2.8% hits | AID 485297, 2010; further: % of control where 0% means no effect; nearly all actives have a fitted effect of over 60% in size
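Steps: seed 1500 Huh7 Rab9-luc cells per well, rest 2 h at 37 °C; add compound in DMSO; incubate 24 h; add luciferase reagent, 10 min ambient; read luminescence.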
* = called active by the depositor; ? = inconclusive; · = no result given; [ ] = dose if it differs, or a comment. Sampled rows, rich in hits. Any-hit rate of the full collection: about 7.3%. The call rests on the fitted dose curve; in most records, active means well fitted curve in the direction sought with a large enough effect; inconclusive means small, poorly fitted or top-dose-only effect, or another doubt; inactive means no such curve, though single readings can be large; an effect the other way counts as inactive or inconclusive. Potency means the concentration at half of the fitted maximal effect.

SMILES | SMN2 splice enh | p53 reactivation | ELG1 genotox | NPC1 prom act | FLuc modulator | Rab9 prom act
COc1ccc(-c2nn(-c3ccccc3)cc2C#N)cc1 | -1.7% | 12.8% | ? | ? | 5.36µM* | 3.55µM*
COc1ccc(N2CC(NC(=O)c3cc4ccccc4o3)CC2=O)cc1OC (configuration not stated) | · | · | · | · | 2.4% | ·
S=C(Nc1ccc2nsnc2c1)NC1CCCCC1 | ? | ? | -1.7% | 19.5% | 21.3µM* | 19.5%
Cn1c2ccccc2c(=O)c2cc(C#Cc3ccsc3)ccc21 | · | · | 10.0% | ? | 2.39µM* | 2.82µM*
COc1ccc(NC(=O)c2cn(-c3ccccc3)nc2-c2ccncc2)cc1 | -2.8% | -4.1% | -7.7% | -4.6% | ? | -2.2%
Cc1cc(C)c(S(=O)(=O)NCC(c2ccco2)N2CCN(c3ccccc3)CC2)c(C)c1 (configuration not stated) | · | · | · | · | -2.0% | ·
CCc1cc(C(=O)Nc2ccccc2)cs1 | 34.9% | ? | ? | -9.5% | -17.4%[2.3 µM] | 2.24µM*
CC(/C=N/NC(=O)c1cc(C(C)(C)C)[nH]n1)=C\c1ccccc1 | 16.0% | -1.2% | -3.2% | -1.5% | ? | -0.6%
CCCCOc1ccc(CSc2nnc(C)n2N)cc1[N+](=O)[O-] | · | 1.5% | 13.7% | 19.5% | 7.57µM* | 26.3%
Cc1cccc(-c2cc3nc(C)cc(NCCCN(C)C)n3n2)c1 | 15.3% | -22.6% | ? | -0.6% | -10.2% | 0.6%
O=C(NCC(c1ccco1)N1CCc2ccccc21)c1cccc([N+](=O)[O-])c1 (configuration not stated) | · | -1.3% | -28.1% | 0.0% | 0.7% | 1.7%
CCn1cc([N+](=O)[O-])c(C(=O)Nc2ccc3c(c2)OCCO3)n1 | ? | 19.7% | ? | ? | 19µM* | ?
COc1ccc(-c2cc3ncc(-c4ccccc4)c(N)n3n2)cc1 | 11.2µM* | 4.3% | ? | 1.41µM* | 0.953µM* | 1.78µM*
CCOc1cnc(-c2ccc(Cl)cc2)o1 | 16.2% | 10.5% | 8.8% | 0.3% | 21.3µM* | 14.7%
COC(=O)N1CCC2(CC1)CCN(c1ncccn1)CC2 | -15.9% | · | · | · | · | ·
CC1=C(C(=O)NCCc2ccc(Cl)cc2)C2(CCCCC2)OC1=O | · | · | · | · | 3.5% | ·
O=C(O)c1cccc(N=Nc2c(S(=O)(=O)O)ccc3c2C(=O)c2ccccc2C3=O)c1O | -5.1%[9.22 µM] | · | · | · | · | ·
CN(Cc1cccc(-n2cccn2)c1)C(=O)CCc1nnc(C2CCCCC2)o1 | · | 10.6% | 10.1% | 11.5% | 16.9µM* | ?
COc1cccc(/C=C2\CCCCC2=O)c1 | · | 15.7% | 7.5% | 4.9% | ? | 3.6%
CCOC(=O)CN1C(=O)S/C(=C/c2ccc(N3CCCCC3)o2)C1=O | -4.6% | ? | 0.9% | 0.2% | ? | -0.6%
CCOC(=O)C1CCC(CN(Cc2ccc(OC)cc2)S(=O)(=O)c2ccc(F)c(C(=O)Nc3ccc(C)c(C)c3)c2)CC1 (configuration not stated) | · | · | · | · | 0.4% | ·
O=C(Nc1cccc(S(=O)(=O)N2CCCCC2)c1)Nc1ccc(Cl)cc1Cl | -46.4% | 0.7% | -5.9% | -3.3% | -1.9% | 2.8%
CC(=O)Nc1cccc(NC(=O)Nc2cccc3ccccc23)c1 | · | 8.8% | -2.3% | -2.9% | -8.7% | 0.7%
COc1ccc(C(=O)Nc2nnc(SCc3cc(=O)n4cccc(C)c4n3)s2)cc1 | · | · | · | · | -1.3% | ·
COc1ccc(OC)c2sc(N3CCN(C(=O)c4ccc5c(c4)CCCC5)CC3)nc12 | · | · | · | · | -17.6% | ·
SMILES | SMN2 splice enh | p53 reactivation | ELG1 genotox | NPC1 prom act | FLuc modulator | Rab9 prom act
O=C(Nc1cccc(F)c1)N1CCCC2(CCN(C(=O)c3ccncc3)CC2)C1 | -8.6% | · | · | · | · | ·
Cc1ccc(NC(=O)c2cc(=O)[nH]c3ccccc23)cc1 | · | 4.6% | 2.0% | 0.8% | -0.7% | -0.4%[1.84 µM]
Cc1cc(C(=O)CSc2ccc(F)cc2)cc(C)c1OC(=S)N(C)C | -50.6% | ? | 1.03µM* | ? | 0.675µM* | ?
CCOC(=O)c1cccc(NC(=O)CCc2c(C)nc3cc(-c4ccc(Cl)cc4)nn3c2C)c1 | -21.0% | · | · | · | 12µM* | ·
COc1ccc(-n2nc3cc(C)c(NC(C)=O)cc3n2)cc1 | 1.58µM* | 4.4% | ? | 0.316µM* | 0.601µM* | 0.316µM*
CCOc1ccc(-c2cc(C(=O)N3CCCC3)c3ccccc3n2)cc1 | · | -2.5% | ? | 3.55µM* | 0.477µM* | 1.41µM*
C/C(=N\NC(=O)c1c(Cl)c(C)nn1C)c1cccc(NC(=O)COc2ccc(Cl)cc2)c1 | 13.4% | 3.7% | 3.2% | ? | 8.49µM* | 26.2%
CCOc1ccccc1NC(=O)CSc1nc2ccccc2nc1Cc1ccc(C)cc1 | · | · | · | · | -9.6% | ·
O=C(c1cnc(N2CCOCC2)c2ccccc12)N1CCN(c2ccc(F)cc2)CC1 | · | · | · | · | 3.5% | ·
O=C(Nc1ccc(Cn2cccn2)cc1)c1ccc(COc2cccc(Br)c2)cc1 | 12.6µM* | ? | ? | 0.562µM* | 15.1µM* | 0.501µM*
Cc1ccc2nc(-c3ccc(NC(=O)CSc4ccccc4)cc3)[nH]c2c1 | 3.55µM* | ? | ? | 1.58µM* | ? | 2.51µM*
CCOc1cccc2cc(C(=O)Nc3nccs3)c(=O)oc12 | -2.8% | 12.6% | 0.2% | 2.3% | 2.39µM* | -1.1%
CCC1CCCCN1CC(=O)Nc1ccc2c(c1)OCCO2 (configuration not stated) | · | 3.3% | 7.2% | 22.1% | 23.9µM* | 27.7%
N#CCC(=O)Nc1nc(-c2ccc3c(c2)OCCO3)cs1 | 12.6µM* | 0.2% | ? | ? | 7.57µM* | 3.55µM*
COc1ccc(C(=O)Nc2ccccc2C(=O)Nc2ccccc2C(=O)O)cc1 | · | -4.3% | 2.1% | 3.16µM* | 0.477µM* | 2.82µM*
Nc1nc2ccccc2n1C(=O)c1ccccc1 | 1.58µM* | -7.8% | 0.651µM* | ? | 0.757µM* | 0.355µM*
Cc1ccc(C(=O)CSc2ncnc3ccccc23)o1 | 10.9% | 23.9% | 12.4% | 3.98µM* | 13.5µM* | 3.98µM*
Cc1nc(-c2ccccc2)nc2[nH]ccc(=O)c12 | ? | 9.1% | ? | 29.6% | 12µM* | ?
Cc1cc(C)c2nc(NC(=O)c3ccc([N+](=O)[O-])o3)sc2c1 | · | ? | -7.1% | -0.5% | ? | 21.0%
CCOc1ccc(-c2nnc(N)s2)cc1 | 11.2µM* | ? | 11.2µM* | ? | 13.5µM* | ?
